# From PubChem BioAssay (NCI)
# The panel holds about 83,000 compounds, 20% with a hit somewhere; the sample as a whole holds those more often.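 How to read the values: 0–100, growth inhibition (40 = 60% inhibited); 0, no net growth; -100 to 0, cell death (-40 = 40% of starting cells died; -100 = all dead).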 Values without a mark were called inactive. The source made the active and inactive calls. Rule for the calls: active = growth percent below 10; inactive = the rest.
# Legend:
# Assay in all cases: NCI-60 one-dose screen, 48 h (100 = growth as untreated, 0 = no growth, -100 = all killed)
# Conditions in all cases: 10 µM unless noted
# [1] = test system: HCT-15 colon
# [2] = test system: SNB-75 CNS
# [3] = test system: SNB-19 CNS
# [4] = test system: U251 CNS
# [5] = test system: PC-3 prostate
# [6] = test system: SK-MEL-5 melanoma
# [7] = test system: UACC-62 melanoma
# [8] = test system: LOX IMVI melanoma
# [9] = test system: SK-MEL-28 melanoma
# [10] = test system: SK-MEL-2 melanoma
# [11] = test system: EKVX NSCLC
# [12] = test system: SN12C renal
# [13] = test system: UO-31 renal
# [14] = test system: TK-10 renal
# [15] = test system: ACHN renal
# [16] = test system: CAKI-1 renal
# [17] = test system: A498 renal
# [18] = test system: HT29 colon
# [19] = test system: CCRF-CEM leukemia
# [20] = test system: MOLT-4 leukemia
Structure (SMILES),growth [1],growth [2],growth [3],growth [4] [%],growth [5],growth [6],growth [7],growth [8],growth [9],growth [10],growth [11] [%],growth [12],growth [13],growth [14],growth [15],growth [16],growth [17],growth [18],growth [19],growth [20]
Cc1csc(N/N=C/c2ccncc2)n1,103%,105%,100%,83.5,111%,100%,93.2%,100%,110%,97.7%,90.1,97.8%,95%,91%,103%,99.5%,85.2%,–,–,–
COc1ccc(-c2nn(C(=O)NCCN(C)C)cc2-c2ccncc2)cc1Cl,33.5%,-20% (active),54.8%,–,63.5%,20.5%,34.6%,25.6%,39.4%,32.7%,43.4,49.6%,52.6%,17.1%,47.8%,51.1%,34.2%,15.3%,47.9%,34.3%
COc1ccc(-n2nc(C(=O)Nc3ccc(F)cc3)nc2-c2cc(OC)c(OC)c(OC)c2)cc1,82.2%,–,92.3%,–,79.2%,80.3%,83.7%,94.3%,119%,102%,–,92.4%,51.6%,112%,89.8%,–,66.6%,95.8%,83.2%,69.9%
FC(F)(F)c1cc(-c2nnc3n2N=C(Cl)CS3)cc(C(F)(F)F)c1,96.8%,–,107%,–,96.2%,98.9%,101%,77.1%,134%,123%,–,82.1%,97.9%,118%,110%,–,108%,113%,20.5%,-17.6% (active)
COc1cc2ccc(C(C)=O)cc2cc1OC,97.3%,–,104%,–,91.2%,96.5%,89.4%,92.3%,131%,108%,–,95.1%,72.4%,138%,91.9%,–,65%,112%,118%,127%
C=CCOc1ccc2c(C)cc(=O)oc2c1,101%,111%,122%,–,93%,108%,105%,105%,113%,129%,106,115%,115%,–,108%,97.9%,71%,94.9%,96.2%,107%
CC1OC(n2c3ccccc3c3c4c(c5c6ccccc6[nH]c5c32)C(=O)N(CCN2CCOCC2)C4=O)CC(O)C1O (stereo not drawn),26.5%,5.86% (active),21.5%,–,34%,5.46% (active),21.1%,2.7% (active),67.6%,99.7%,56.7,19.8%,25.5%,–,8.9% (active),14.9%,47.5%,13.4%,27%,6.7% (active)
O=[N+]([O-])c1ccc(Sc2nc(Cl)nc(NC3CCCC3)n2)cc1,-92.4% [100 µM] (active),-100% [100 µM] (active),-95.5% [100 µM] (active),–,-89.5% [100 µM] (active),-90.3% [100 µM] (active),-97.4% [100 µM] (active),-87.9% [100 µM] (active),-97.8% [100 µM] (active),-91.7% [100 µM] (active),–,-88.9% [100 µM] (active),-83.7% [100 µM] (active),-96.7% [100 µM] (active),-100% [100 µM] (active),-91.4% [100 µM] (active),-94.2% [100 µM] (active),-72.6% [100 µM] (active),–,-30.1% [100 µM] (active)
Brc1ccsc1Br,111%,83.5%,106%,–,107%,106%,109%,108%,106%,101%,114,113%,91.3%,109%,112%,99.6%,141%,105%,102%,108%
COc1cccc(NC(=O)OC(C)C)c1,96.3%,96.7%,116%,94.9,93.5%,109%,108%,102%,108%,136%,94.7,98.6%,82.1%,100%,101%,86.4%,92.7%,–,3.14% (active),99%
CCOC(=O)Cn1c(-c2nonc2NC(=O)c2ccccc2F)nc2ccccc21,29.2%,70.1%,47.1%,28.1,44.7%,32.4%,42.4%,10.3%,71.1%,78%,71.1,57.9%,54.5%,66.1%,46.5%,25%,82.5%,–,42.3%,25%
CCCCCCCCCCCCNC(=O)N[C@H](C(=O)N[C@H]1/C=C/OCCNC(=O)/C=C/[C@H](C(C)C)NC1=O)C(C)C,117%,46.5%,47.1%,–,51.1%,46.1%,55.4%,55.7%,46.3%,66.8%,86.5,93.6%,93.5%,97.1%,115%,96.1%,96.1%,34.9%,40.6%,51.3%
ClCCn1cnc2c(SCc3ccccc3Cl)ncnc21,21.3%,79.2%,–,30.4,38.7%,38.4%,33.7%,7.06% (active),47.3%,–,66.8,44.8%,–,34.4%,38.4%,47.6%,39%,26.3%,24.2%,-28% (active)
CCCCCCCCCCCC1=NC(C)(C)CN1CCO,18%,65.2%,100%,21.8,42.5%,58.9%,-14.3% (active),6.59% (active),68.5%,87.8%,68.7,72.6%,68.3%,92.6%,78.2%,75%,95.4%,–,23.5%,–
N/C(=N\O)c1ncc(-c2ccc(C(F)(F)F)cc2)c(NC2CCCCCC2)n1,-62.4% [100 µM] (active),-41.4% [100 µM] (active),-12.7% [100 µM] (active),–,-88.9% [100 µM] (active),-85.8% [100 µM] (active),-88.2% [100 µM] (active),-73.5% [100 µM] (active),10.3% [100 µM],-90.6% [100 µM] (active),–,-91.3% [100 µM] (active),-92.1% [100 µM] (active),-69.5% [100 µM] (active),-64.3% [100 µM] (active),-76.4% [100 µM] (active),-90.1% [100 µM] (active),-91.6% [100 µM] (active),–,-61.3% [100 µM] (active)
COc1ccc(C(=O)OC2C(OC3C(O)COC(O[C@H]4C[C@H]5[C@@H]6CC=C7C[C@@H](O)CC[C@]7(C)[C@H]6CC[C@]5(C)[C@H]4[C@H](C)C(=O)CCC(C)C)C3OC(N)=O)OCC(O)C2O)cc1 (stereo partly drawn),6.08% (active),-10% (active),-28.2% (active),–,-28.1% (active),-86.8% (active),-57.7% (active),-58.3% (active),-59.1% (active),-62% (active),19.5,44.7%,-39% (active),–,40.5%,-36.7% (active),-80.1% (active),4.99% (active),-25.8% (active),-42.3% (active)
